PubChem BioAssay AID1159580 (chemical genetic matrix, 2015)
“And” between values parts separate entries of the source, which are not always exact repeats. Identical values can stand only once. Out of some 5,500 compounds screened, about 2,000 (36%) were called active. About 18% were inconclusive and are not listed. Cut-off read from the data, not from the text of the source: active = normalized growth mostly below about 0.91 (no sharp cut-off); inconclusive = no clear call, values can overlap the other calls; inactive = mostly above about 0.92. This is one part of the list.

Assay: chemical genetic growth profiling, strain panel (AID 1159580);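 note: tested at 20 µM; growth read once vehicle control cultures reached saturation at 30 °C; 1 = growth at the plate median or of vehicle wells; lower values mean less growth of the strain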
Details: S. cerevisiae deletion strains, growth OD

Measured: normalized growth

COc1ccc2c3c1O[C@H]1C[C@@H](O)C=C[C@@]31CCN(C)C2
inactive: locus YAL013W, strain DEP1, hits give low values 1.01 | locus YAL021C, strain ccr4, hits give low values 1.02 | locus YAL026C, strain drs2, hits give low values 0.993 | locus YAL030W, strain snc1, hits give low values 0.984 | locus YBL061C, strain skt5, hits give low values 0.994 | locus YBR009C, strain hhf1, hits give low values 1.01 | locus YBR021W, strain FUR4, hits give low values 0.999 | locus YBR023C, strain chs3, hits give low values 0.992 | locus YBR171W, strain sec66, hits give low values 1.01 | locus YBR229C, strain ROT2, hits give low values 1 | locus YBR231C, strain swc5, hits give low values 0.984 | locus YBR279W, strain paf1, hits give low values 0.992 | locus YCL011C, strain gbp2, hits give low values 0.998 | locus YCL016C, strain dcc1, hits give low values 0.999 | locus YCL029C, strain bik1, hits give low values 1.02 | locus YCL061C, strain MRC1, hits give low values 1.02 | locus YCL069W, strain vba3, hits give low values 1 | locus YCR088W, strain abp1, hits give low values 1 | locus YDL005C, strain med2, hits give low values 0.995 | locus YDL035C, strain GPR1, hits give low values 1.01 | locus YDL040C, strain nat1, hits give low values 1 | locus YDL074C, strain BRE1, hits give low values 1 | locus YDL101C, strain DUN1, hits give low values 0.996 | locus YDL134C, strain PPH21, hits give low values 1.01 | locus YDL185W, strain tfp1, hits give low values 1.02 | locus YDL192W, strain arf1, hits give low values 1.01 | locus YDR001C, strain nth1, hits give low values 0.998 | locus YDR069C, strain doa4, hits give low values 0.997 | locus YDR101C, strain arx1, hits give low values 1.01 | locus YDR137W, strain rgp1, hits give low values 1.03 | locus YDR150W, strain NUM1, hits give low values 1.01 | locus YDR159W, strain sac3, hits give low values 0.935 | locus YDR162C, strain NBP2, hits give low values 0.97 | locus YDR195W, strain ref2 0.946 | locus YDR297W, strain sur2, hits give low values 1.01 | locus YDR318W, strain mcm21, hits give low values 1.05 | locus YDR334W, strain swr1, hits give low values 0.994 | locus YDR335W, strain msn5, hits give low values 1.02 | locus YDR388W, hits give low values 1.01 | locus YDR392W, strain spt3, hits give low values 1.05 | locus YDR502C, strain sam2, hits give low values 1.01 | locus YEL003W, strain gim4, hits give low values 0.985 | locus YEL037C, strain rad23, hits give low values 1 | locus YEL061C, strain CIN8 (second series), hits give low values 1.01 | locus YEL061C, strain CIN8, hits give low values 1.01 | locus YER015W, strain faa2, hits give low values 0.993 | locus YER016W, strain bim1, hits give low values 1.01 | locus YER110C, hits give low values 1.02 | locus YER111C, strain swi4, hits give low values 0.997 | locus YER155C, strain BEM2 (second series), hits give low values 1.01 | locus YER155C, strain BEM2, hits give low values 0.998 | locus YER167W, strain BCK2, hits give low values 1.03 | locus YFR010W, strain ubp6, hits give low values 0.986 | locus YGL078C, strain dbp3, hits give low values 0.992 | locus YGL086W, strain mad1, hits give low values 1.04 | locus YGL167C, strain pmr1, hits give low values 0.997 | locus YGL173C, strain kem1, hits give low values 0.997 | locus YGL227W, strain vid30, hits give low values 0.997 | locus YGL240W, strain doc1, hits give low values 0.999 | locus YGL248W, strain PDE1, hits give low values 1.01 | locus YGL253W, strain hxk2, hits give low values 1.01 | locus YGR078C, strain PAC10, hits give low values 0.981 | locus YGR135W, strain pre9, hits give low values 1 | locus YGR229C, strain SMI1, hits give low values 0.981 | locus YGR252W, strain gcn5, hits give low values 1.08 | locus YHR013C, strain ard1, hits give low values 1.01 | locus YHR027C, strain rpn1, hits give low values 1 | locus YHR030C, strain SLT2, hits give low values 1.01 and 0.985 | locus YHR079C, strain IRE1 (second series), hits give low values 1.02 | locus YHR079C, strain IRE1, hits give low values 0.989 | locus YHR094C, strain hxt1, hits give low values 1.01 | locus YHR129C, strain ARP1, hits give low values 1.01 | locus YHR142W, strain chs7, hits give low values 0.982 | locus YHR200W, strain rpn10, hits give low values 1.02 | locus YIL066C, strain RNR3, hits give low values 1.01 | locus YIL073C, strain SPO22, hits give low values 1.04 | locus YIL125W, strain kgd1, hits give low values 1.01 | locus YIR030C, strain dcg1, hits give low values 1.02 | locus YJL092W, strain hpr5, hits give low values 1 | locus YJL095W, strain BCK1 (second series), hits give low values 1.01 | locus YJL095W, strain BCK1, hits give low values 1.01 and 0.995 | locus YJL115W, strain asf1, hits give low values 1.01 | locus YJL129C, strain trk1, hits give low values 0.983 | locus YJL134W, strain LCB3, hits give low values 1.01 | locus YJL154C, strain vps35, hits give low values 1.01 | locus YJL164C, strain tpk1, hits give low values 1 | locus YJL166W, strain qcr8, hits give low values 1.01 | locus YJL168C, strain set2, hits give low values 1.01 | locus YJL187C, strain SWE1 (second series), hits give low values 1 | locus YJR043C, strain POL32, hits give low values 1.03 | locus YJR066W, strain TOR1, hits give low values 0.935
